From ChEMBL document CHEMBL4513216, “Probing the Open Global Health Chemical Diversity Library for Multistage-Active Starting Points for Next-Generation Antimalarials” (ACS Infect Dis, 2020) come the findings set out here.

About 8,600 (12%) of roughly 69,000 compounds showed an effect of 50% or more. Shown is part of a subset that was picked to be rich in strong results.

For the test, the system named is Plasmodium berghei. The experiment in a line: Screen against P. berghei liver stage (PbLuc), transformed with Luciferase, at 10uM. In kind it is functional, HepG2. The conditions noted are these: tested at 10 uM.
As for `N#Cc1cccc(OCCN2CCCC2C(=O)NCC(F)(F)F)c1` (configuration not stated), the INHIBITION amounted to 2.93%.
The figure for `Cc1nn(C)c(C)c1-c1ccc(=O)n(C(C)C(=O)NCc2ccco2)n1` (configuration not stated) is 15.7%; for `O=C(NCCN1CCOCC1)c1ccn(-c2ccc3ccccn23)n1` it is 47.2%.
Turning to `COCCN(C)C[C@@H]1CN(C(=O)c2ccc(OC)c(F)c2)C[C@@H]1CO`, the INHIBITION worked out at 0.29%.
The figure for `CSCCC(NC(=O)c1ccc2ccccc2n1)C(=O)NC1CC1` (configuration not stated) is 43.7%; for `CCN1CC[C@]2(CN(C(=O)C3CCOCC3)C[C@H]2c2ccccc2)C1=O` it is 20.1%; for `CCN1C(=O)CCCC12CCCN(C(=O)c1occc1C)C2` (configuration not stated) it is 23.5%.
`Cc1nn(C)cc1-c1cc(C(F)(F)F)nc(NC2CCN(C)CC2)n1`: the INHIBITION is 40.5%.
`O=C(c1ccccn1)N1CCCC2(CCN(c3ccsc3)C2=O)C1` (configuration not stated): the INHIBITION is on record as 35.6%.
The figure for `Cn1cc(C2CCCN2C(=O)c2ccc(OCC3CC3)nc2)cn1` (configuration not stated) is -27%; for `O=C(c1cccnc1)N1CCC(Oc2cccc(C(F)(F)F)c2)CC1` it is 27.6%.
For the compound `Cc1nn(-c2ccc(C(=O)O)cc2)c2c1C(C(C)C)SCC(=O)N2` (configuration not stated), the INHIBITION stood at -2.39%.
The figure for `CN(C)CC(=O)N1CCc2cccc(S(=O)(=O)N3CCOCC3)c2C1` is 21.2%; for `CNc1nc(CNC(=O)Nc2cccc(COCCOC(C)C)c2)cs1` it is 52.4%; for `CCS(=O)(=O)CC(=O)N1CCCC1c1noc(C2CC2)n1` (configuration not stated) it is 13.9%.
The figure for `Cc1ccc(NC(=O)c2ncc(C(N)=O)cc2Cl)cc1F` is -10.8%; for `Fc1cnc(N2CCCn3c(nnc3Cn3ccnc3)C2)nc1` it is -68%; for `COCCN1CCCc2sc(C(=O)Nc3ccc(C)nc3)nc21` it is 16.9%.
With `Cn1cnnc1C1CCN(C(=O)CCCOCc2ccccc2)CC1` the figure was 43.2%; with `NC(=O)C1CCCN(C(=O)c2cnc3c(cnn3C3CCCC3)c2)C1` (configuration not stated), 56.6%; with `N#Cc1cc2c(nc1SCc1cc(O)nc(O)n1)CCCCC2`, 66.4%.
Take `COc1ccccc1C(=O)N1CC(=O)N(CC2CC2)CC(O)C1` (configuration not stated): the INHIBITION came to 34.3%.
The figure for `O=C(c1cnc2n1CCCC2)N1CCCC1` is 66.1%.
For the compound `CC(C)c1noc(CN2CCCN(Cc3cccs3)CC2)n1`, the INHIBITION amounted to 11.6%.
For `CC(=O)N1CCC2(CC1)C(=O)N(CC1CCN(C)CC1)c1ccccc12`, the INHIBITION came out at -4.82%.
The figure for `Cc1ccc(C(=O)N2CC[C@H]3[C@@H]2CCC(=O)N3c2ccccc2)cn1` is 16.8%; for `CC(=O)N(Cc1ncc(C(C)C)o1)C1CCN(Cc2ccno2)C1` (configuration not stated) it is 0.1995%.
On to `O=C(c1cccnc1)N1CCCC2(CCN(c3ccsc3)C2=O)C1` (configuration not stated), for which the INHIBITION is listed as -33.7%.
Take `O=c1[nH]c2c(c(=O)n1C1CCCCC1)CCC2NCc1ccccc1` (configuration not stated): the INHIBITION was determined as 52.1%.
With `CN1CCOC(CNCC(=O)NCCc2ccc(F)cc2)C1` (configuration not stated) the figure was -2.27%.
As for `Cc1cccnc1NC(=O)NCc1ccc(N2CCNC(=O)C2)cc1`, the INHIBITION amounted to 21.7%.
Take `CNC(=O)C1CN(C(=O)Cc2ccc(OC)cc2)Cc2cn(C)nc21` (configuration not stated): the INHIBITION came to -6.51%.
The figure for `CN1CCN(Cc2cccnc2)C2(CCN(c3ncc(F)cn3)C2)C1=O` (configuration not stated) is -8.19%.
The figure for `CCNC(=O)c1ccoc1CN1c2ccccc2CC1C` (configuration not stated) is -3.19%; for `FC(F)(F)COCCN1CCc2cncnc2C1` it is 64%; for `CN(Cc1cc(C[C@@H]2C[C@H](N)C2(C)C)no1)c1ccccc1` it is 54.3%.
`O=C(NCC1CC1)[C@H]1C[C@H]2CN(C(=O)NCC3CCCCC3)C[C@@H]1O2`: the INHIBITION is 20.1%.
The figure for `O=C(CSCC1CC1)N1CCCC2(CCC(=O)N(CC3CC3)C2)C1` (configuration not stated) is 32.1%; for `CCCc1cnc(C)nc1N1CCC(F)(F)CC1` it is -40.6%; for `CS(=O)(=O)N1CCC(c2cnc(-c3cn[nH]c3)cn2)CC1` it is 28.9%.
With `CCC(C)C(=O)N(Cc1ccccn1)C1CC1` (configuration not stated), the INHIBITION is given as 36.9%.
The figure for `CC(C)NC(=O)c1cc2c([nH]c1=O)CC(c1cccs1)CC2=O` (configuration not stated) is 62.3%.
The figure for `Cc1ccc(C(=O)Nc2nn[nH]n2)s1` is 2.61%; for `O=C(Nc1cccnc1-n1cc(Cl)cn1)C1CC1` it is 41.5%.
Turning to `c1ccc(COC2C[C@@H]3CN(Cc4cncnc4)C[C@@H]3C2)cc1` (some centres not stated), the INHIBITION worked out at 28%.
With `CCc1noc(C2CCCCN2C(=O)c2ccc(C)o2)n1` (configuration not stated) the figure was 45.8%; with `Cc1cnc(C)c(-c2cc(O)c3c(c2)CN(c2nccs2)CCO3)n1`, 28.5%; with `O=C(NCc1nccn1CCc1ccccc1)NCC1CCC1`, 44.5%.
The figure for `Cc1nn(C)c(C)c1C1CCCN1C(=O)c1ccc2c(c1)OCCO2` (configuration not stated) is -45.9%; for `O=C([C@@H]1C[C@H]2[C@H](CCN2Cc2nccs2)O1)N1CCOCC1` it is -1.53%.
The figure for `Cn1cc(I)c(C(=O)NC2CCCCC2)n1` is 25.4%; for `O=C1CCCN1Cc1nnc2n1CCN(Cc1ccoc1)CC2` it is 33.2%.
As to `CCN(Cc1ccco1)C(=O)c1cc(OC)c2c(c1)OCCO2`, the INHIBITION is 10.3%.
The figure for `Cc1csc(NC(=O)C2(C)CN(C)CCO2)n1` (configuration not stated) is 12.235%.
The figure for `Cc1cc(CN2C[C@@H]3COC[C@@H](C(=O)N4CCCCO4)[C@@H]3C2)oc1C` is 33.4%; for `Nc1nc2c(c3c1C(=O)NC3=O)CCCC2` it is 70.7%.
The figure for `COc1ccc([C@@H]2CN(Cc3ccncc3)C[C@H]2c2cc[nH]n2)cc1` is 39.3%.
With `CC(C)CS(=O)(=O)N1C[C@@H]2C[C@H](C(=O)N3CCOCC3)[C@H](C1)O2`, the INHIBITION turned out to be 83.2%.
On to `CN(C)Cc1csc(-c2nccn2Cc2ccsc2)c1`, for which the INHIBITION was 66.1%.
With `CSc1ncnc(NCc2cccs2)c1C#N` the figure was 10.6%; with `Cc1ccccc1CN1CCN(C(C)c2nc(C3CC3)no2)CC1` (configuration not stated), 5.7%; with `CC(C)CC(=O)NCCCc1cc(N)n(-c2ccccc2)n1`, 16.6%.
Regarding `Cc1ccc(C(=O)CN2C(=O)c3ccccc3CS2(=O)=O)c(C)c1`, the INHIBITION amounted to 65.3%.
The figure for `NC(=O)c1ccc(C2CCCNC2)nc1` (configuration not stated) is 26.8%; for `Cc1ccc(C(=O)Nc2c(C(=O)N(C)C)nn(C)c2C)cc1C` it is 35%.
Consider `O=C(CN1C(=O)CCNC1=O)N1CCC(c2ccc(F)cc2)C1` (configuration not stated), for which the INHIBITION was 33.4%.
`CC(C)OCc1ncn2c1CN(CCO)CCC2`: the INHIBITION is 0.804%.
With `O=C(CN1CCOC(Cn2cccn2)C1)NC(C1CC1)C1CC1` (configuration not stated) the figure was 58.2%; with `N#CCCN(CCC#N)C(=O)c1ccc(OCC2CC2)cc1`, -77.9%.
The figure for `c1cc(CCNc2ncnc3c2CCN(Cc2ccoc2)CC3)ccn1` is 12.8%.
Regarding `Cc1nc(C)n(CC2CCCN(CCc3ccccn3)C2)n1` (configuration not stated), the INHIBITION stood at 53.8%.
With `CC(=O)N1N=C(c2ccccc2)OC1C(=O)NCCc1ccc(Cl)cc1` (configuration not stated) the figure was -53.7%; with `Cc1ccc(C2(CN(C)Cc3sccc3C)CCNCC2)nc1`, 6.66%.
The figure for `Cc1nc(C2CCCN(C(=O)c3ccc(OCC4CC4)nc3)C2)no1` (configuration not stated) is 8.64%; for `Cc1cccc(CN2CCCn3c(nnc3Cn3cccn3)C2)n1` it is -23%.
With `COCCNC(=O)c1sccc1N(C)S(=O)(=O)c1ccc(Cl)cc1` the figure was 51.6%; with `Cc1noc(C)c1CCC(=O)N1CCOCC1CC(=O)N1CCCC1` (configuration not stated), -14.1%; with `CN1[C@@H](C(=O)NCC2CC2)C[C@@H]2CN(Cc3ccsc3)C[C@@H]21`, -9.74%.
Regarding `O=C(O)c1ccc(CC2CCN(Cc3ccc(-c4cc[nH]n4)o3)C2)cc1` (configuration not stated), the INHIBITION is recorded as 67.8%.
With `Cc1cc(C)n(CC2CN(Cc3noc(C4CC4)n3)CCO2)n1` (configuration not stated) the figure was -37.7%; with `COCCN(C)C[C@@H]1CN(C(=O)C(C)(C)c2ccccc2)C[C@@H]1CO`, 60.6%; with `O=C(Nc1nc2c(s1)CN(S(=O)(=O)C1CC1)CC2)C1CC1`, 37.9%.
With `CCN(Cc1cnc(C)cn1)C1CCN(c2ccccc2)C1=O` (configuration not stated) the figure was 15.2%.
The figure for `O=C(NCC1CCCO1)C1CCN(Cc2nc(C3CC3)no2)CC1` (configuration not stated) is 40.2%; for `CCNc1nc2c(s1)C(=O)CN(C(=O)NCCc1ccccc1)C2` it is 24.4%; for `CCOC(=O)CN1C(=O)CN(S(C)(=O)=O)CCC(OC)c2ccccc21` (configuration not stated) it is 54.8%.
With `Cc1nn(C)c(N(C)C)c1CNCCC(=O)NC1CCCCC1`, the INHIBITION is recorded as 49.8%.
With `CCc1nc(CCn2cc(-c3nccn3C)nn2)no1` the figure was 23%; with `CCS(=O)(=O)CCNC(=O)[C@@]12CNC[C@@H]1CN(C1CCCC1)C2`, 30.8%; with `O=C(Cc1ccccn1)N1CCN2C[C@H](Oc3cccc(F)c3)C[C@H]2C1`, 33%.
The figure for `Cc1ccc(C(=O)CN(C2=NCCCCC2)c2ccccc2)cc1` is 44.1%; for `CC/N=c1\nc(NCC)nc2n1C(O)(Nc1cc(C)ccc1C)CS2` (configuration not stated) it is -21.3%; for `COCCCN1Cc2cccc(NC(=O)c3ccccc3C)c2C1` it is 40.6%.
The figure for `Cc1cccc(CS(=O)(=O)CC(=O)NCCCOC(C)C)c1` is 45%.
In the case of `CN(C)[C@H]1CN(C(=O)c2ccc3sc4c(c3c2)CCNC4=O)C[C@@H]1O`, the INHIBITION is given as -26%.
Consider `CS(=O)(=O)CCN1CCC(Nc2c(Cl)cccc2C#N)CC1`, for which the INHIBITION was determined as 52.6%.
For the compound `CC(=O)Nc1cccc(OCCNC(=O)N(C)Cc2ccncc2)c1`, the INHIBITION was 57.7%.
The figure for `CN(C)[C@@H]1CN(Cc2ccoc2)C[C@@H]2CCCO[C@@H]21` is 25.6%; for `Cc1nc(Nc2nccs2)cc(C2CN(C(C)C)C2)n1` it is -17.9%; for `Cc1occc1C(=O)N1Cc2nccn2CC(CN(C)C)C1` (configuration not stated) it is 44.8%.
Take `COCc1nc(N(C)C)ncc1C(=O)Nc1ccc(Cl)cc1`: the INHIBITION is on record as -18.8%.
The figure for `CCN1C[C@H]2C3(CCN(S(C)(=O)=O)CC3)CC[C@@]2(C(=O)N(C)C)C1` is 44.8%.
